Measurements as given in paper PMC4336329 (PLoS ONE, 2015).
The whole screen tested about 310,000 compounds, of which about 14,000 (4.5%) showed an effect of 50% or more. Effects have a minus sign here. What follows is part of a selection rich in strong results, with near analogues and random picks from the rest.

molecular target: human ether-à-go-go-related gene (hERG) potassium channel (human, UniProt Q12809); experiment: primary screen, population patch clamp on CHO cells stably expressing hERG; higher = less effect of the substance
Sequence (Q12809 whole entry, looked up): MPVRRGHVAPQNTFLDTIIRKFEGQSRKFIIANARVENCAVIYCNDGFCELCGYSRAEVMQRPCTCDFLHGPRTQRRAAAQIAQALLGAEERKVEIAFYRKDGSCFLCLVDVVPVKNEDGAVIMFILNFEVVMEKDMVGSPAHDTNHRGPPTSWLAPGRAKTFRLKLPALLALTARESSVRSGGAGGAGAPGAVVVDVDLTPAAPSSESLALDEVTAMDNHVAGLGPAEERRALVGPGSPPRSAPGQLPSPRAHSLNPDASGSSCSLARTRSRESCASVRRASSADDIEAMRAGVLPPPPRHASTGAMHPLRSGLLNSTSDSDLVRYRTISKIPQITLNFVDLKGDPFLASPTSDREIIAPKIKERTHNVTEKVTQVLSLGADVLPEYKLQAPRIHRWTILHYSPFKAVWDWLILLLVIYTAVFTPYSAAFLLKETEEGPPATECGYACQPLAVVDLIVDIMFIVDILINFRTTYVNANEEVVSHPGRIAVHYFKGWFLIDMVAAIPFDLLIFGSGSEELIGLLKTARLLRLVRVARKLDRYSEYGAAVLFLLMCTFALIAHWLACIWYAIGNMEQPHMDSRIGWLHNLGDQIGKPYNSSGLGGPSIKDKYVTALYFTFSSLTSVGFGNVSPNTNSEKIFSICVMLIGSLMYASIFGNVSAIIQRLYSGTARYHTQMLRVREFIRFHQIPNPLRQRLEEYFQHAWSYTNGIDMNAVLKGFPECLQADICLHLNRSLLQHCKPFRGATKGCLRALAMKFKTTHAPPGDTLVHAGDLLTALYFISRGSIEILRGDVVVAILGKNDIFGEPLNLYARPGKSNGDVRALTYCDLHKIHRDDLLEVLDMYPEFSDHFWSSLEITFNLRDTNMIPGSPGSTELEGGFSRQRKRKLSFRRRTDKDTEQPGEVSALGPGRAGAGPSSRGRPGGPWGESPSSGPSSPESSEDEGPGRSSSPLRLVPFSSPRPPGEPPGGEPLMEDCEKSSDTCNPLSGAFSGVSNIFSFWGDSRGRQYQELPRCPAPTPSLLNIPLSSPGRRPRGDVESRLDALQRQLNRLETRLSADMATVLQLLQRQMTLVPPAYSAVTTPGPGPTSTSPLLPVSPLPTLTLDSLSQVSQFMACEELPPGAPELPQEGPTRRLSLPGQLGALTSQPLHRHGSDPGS
Description: Briefly, Chinese hamster ovary (CHO) cells stably expressing the hERG channel were dislodged from tissue culture flasks and dispensed into PPC plates. […] During the recording, background leak currents were estimated by a 100 ms step to -80 mV from an initial holding potential of -70 mV and subtracted from the subsequent current measurement. The campaign was conducted in two phases using slight differences in recording protocol. In the first phase, the initial voltage pulse used a 100 ms step to -30 mV from a holding potential of -70 mV, a 2 s conditioning step to +25 mV, and a 2 s test step to -30 mV. During the second phase of the screen, the potential during the conditioning step was raised to +45 mV. In both phases of the campaign, a secondary voltage pulse was applied using the same parameters as the second phase initial pulse. The initial and secondary pulses were applied in the absence of compound, and upon application of 1 μM and 10 μM test concentrations. […]
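Also: peak tail current of the secondary pulse compared with the same well before compound.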

Row | SMILES | hERG current change (%, negative = inhibition) at 10uM [%]
1 | Cc1[nH]c(C)c(S(=O)(=O)N(C)Cc2ccccc2)c1C(=O)N1CCCC1 | 15.2
2 | CCn1nc(C)c(CNC(=O)C2CCC(=O)N(CCc3ccc(Cl)cc3)C2)c1C (stereo not shown) | -21.6
3 | CCO[C@@H]1OC(C(=O)NCc2nc3ccccc3[nH]2)=C[C@H](c2ccccc2)[C@H]1CCCO | -25.4
4 | COCCN(C(=O)c1ccccc1F)c1nc(-c2ccc(OC)cc2)cs1 | 16.7
5 | COc1ccccc1C(=O)Nc1ccnn1C1CCN(C(=O)c2ccoc2)CC1 | -47.4
6 | COc1cccc(CN2CCCC(CNC(=O)c3ccc(F)cc3)C2)c1OC (stereo not shown) | -49.1
7 | O=C(c1cc(COc2cccc(C(F)(F)F)c2)on1)N1CCSCC1 | -17
8 | CCC1CCCCN1C(=O)CSc1nc(N)c(NC(=O)c2ccc(OC)c(OC)c2)c(=O)[nH]1 (stereo not shown) | 4.63
9 | COc1ccc(CN(C)C(C)C(=O)N(C)CC(=O)Nc2ccc(C)cc2)cc1F (stereo not shown) | -57.1
10 | Cc1ccc(Sc2nc3c(c(=O)[nH]c(=O)n3C)n2CCc2ccccc2)cc1 | 5.16
11 | CC(C)CCN1CCN(Cc2nc3ccccc3s2)CC1CCO (stereo not shown) | -41.4
12 | CCNC(=O)CSc1nnc(-c2cccc(S(=O)(=O)N(CC)CC)c2)n1CCc1ccccc1 | -9.82
13 | COc1ccc(S(=O)(=O)N2CCOC2CNC(=O)C(=O)NCCCN2CCOCC2)cc1OC (stereo not shown) | 8.41
14 | O=C(NCc1cccs1)c1nc2c(nnn2Cc2ccccc2Cl)c(=O)[nH]1 | 5.42
15 | Cc1ccc(OCCCCN2CCc3ccccc3C2)cc1.Cl | -34.9
16 | O=C(CSc1nc2ccccc2c(=O)n1CCCC(=O)N1CCCC1)NCc1ccco1 | -62.4
17 | Cc1ccc(/C=N/NC(=O)c2cc(-c3cccnc3)nc3ccccc23)cc1 | -5.06
18 | CC(C)OCCCn1c(=NC(=O)c2cccs2)c(C#N)cc2c(=O)n3ccccc3nc21 | -77.6
19 | CCOC(=O)Cc1csc(NC(=O)CN(C)S(=O)(=O)c2ccc3c(c2)CCC(=O)N3)n1 | -15.9
20 | CCCCN(C(=O)c1ccc([N+](=O)[O-])s1)c1c(N)n(CCCC)c(=O)[nH]c1=O | -12.9
21 | CCCC(=O)N1CCN(Cc2ccc3c(c2)OCO3)CC1 | -3.83
22 | CC1CC(C)CN(C(=O)CCC(=O)Nc2nnc(C3CCCCC3)s2)C1 (stereo not shown) | 14.2
23 | COCC(=O)NC1CCN(CC(=O)Nc2ccc(OC)cc2[N+](=O)[O-])CC1 | -2.46
24 | Cc1ccc(CNc2ncc(-c3ccc4c(c3)OCO4)n2C)cc1.O=C(O)C(=O)O | -59
25 | COc1ccccc1NC(=O)Nc1cccc(C(=O)O)c1 | 17.5

Row | SMILES | hERG current change (%, negative = inhibition) at 10uM [%]
26 | O=C1CC(c2ccccc2)CC(O)=C1C=NCCN1CCN(C(=S)Nc2cccc(Cl)c2)CC1 (stereo not shown) | -39.4
27 | CCOC(=O)c1cc(-c2ccccc2)n(CC(=O)Nc2ccc(OC)cc2)c1C | 6.19
28 | CC(C)(C)c1ccc(C(=O)NCC(=O)OCc2ccc([N+](=O)[O-])cc2)cc1 | -7.46
29 | O=C(NCC1CCCN(Cc2ccc3c(c2)OCCO3)C1)c1ccc2c(c1)OCO2 (stereo not shown) | -18.8
30 | C/C(=N/N1CCN(Cc2ccccc2)CC1)c1ccc(Br)cc1 | -19.9
31 | Cc1sc2c(c1C)C(c1cccs1)=NCC(=O)N2CC(=O)NCc1cccs1 | -56.2
32 | Cc1cccc(N(Cc2ccccc2)C(=O)c2cc(S(=O)(=O)N3CCOCC3)ccc2Cl)c1 | -13.3
33 | COc1ccccc1OCC(=O)OCC(=O)Nc1ncc(Cl)cc1Cl | 12.8
34 | CCOc1ccc2[nH]c3c(N4CCN(c5ccccn5)CC4)ncnc3c2c1 | -59.4
35 | Cc1cccc(Nc2ncnc3onc(-c4ccc(F)cc4)c23)c1C | -4.56
36 | FC(F)(F)c1cccc(Nc2cc(-c3ccccc3)nc3ncnn23)c1 | 13.5
37 | O=C(CN1CCN(Cc2ccccc2)CC1)Nc1ccc(Cl)cn1 | -74.5
38 | CCc1nn(C(C)C(=O)Nc2cccc(C)c2C)c(=O)c2cc3occc3n12 (stereo not shown) | -0.753
39 | O=C(CN1CCOCC1)Nc1ccccc1NC(=O)C1CCN(c2ncccn2)CC1 | 9.55
40 | CC(=O)Nc1ccc(/C=C(\C#N)C(=O)NC2CCCCC2)cc1 | 11.2
41 | CCCC(=O)Nc1c2c(nn1-c1cccc(Cl)c1)CS(=O)(=O)C2 | -53.4
42 | S=C(NCc1cccnc1)Nc1ccc(Oc2ccc(Cl)cc2)cc1 | -0.652
43 | CN1CCCC(C(=O)c2ccc(Cl)cc2)C1 (stereo not shown) | -23
44 | COc1cc(/C=C2/SC(=O)NC2=O)ccc1OC(=O)c1ccco1 | -0.00422
45 | Cc1sc2nc(CSc3ccccc3)nc(NCCN(C)C)c2c1C | -72.2
46 | O=c1[nH]c(/C=C\c2cccs2)nc(O)c1[N+](=O)[O-] | -4.76
47 | Cc1ccc(Cn2nnnc2CN2CCC(NC(=O)c3ccccc3F)CC2)cc1 | -27.2
48 | CCCC(=O)Nc1cccc(NC(=O)c2cccc([N+](=O)[O-])c2C)c1 | -12.8
49 | c1ccc2c(c1)OCCOCCOCCOCCOCCOc1ccccc1OCCOCCOCCO2 | -59.2
50 | CC(C(=O)NC1CCCc2ccccc21)N1CCN(Cc2ccc3c(c2)OCO3)CC1 (stereo not shown) | -51.9

Row | SMILES | hERG current change (%, negative = inhibition) at 10uM [%]
51 | c1ccc(-c2ncc3ccccn23)cc1 | -3.24
52 | Nc1cc(C(=O)N2CCN(c3ccc([N+](=O)[O-])cc3)CC2)ccc1N1CC2CC(C1)c1cccc(=O)n1C2 (stereo not shown) | -35.3
53 | c1ccc(Cc2nc3ccccc3[nH]2)cc1 | -6.39
54 | Cc1ccc2c(c1)cc(CN(Cc1ccc3c(c1)OCO3)C(=O)c1ccccc1)c1nnnn12 | -11.5
55 | O=C(c1ccco1)N1N=C(c2ccccc2)CC1c1ccc2nccnc2c1 (stereo not shown) | -45
56 | COc1cccc(N(C(=O)c2snc(C(N)=O)c2N)C(C(=O)NCC2CCCO2)c2ccc3ncccc3c2)c1 (stereo not shown) | -16.8
57 | Cc1ccc(-c2nnc(SCC(N)=O)nc2-c2ccc(C)cc2)cc1 | -24.2
58 | CN(C)CCN(C(=O)c1ccc2ccccc2c1)c1nc2c(F)cccc2s1.Cl | -10.2
59 | Cc1cc(Cl)ccc1C(=O)C1CCCN(C(=O)c2snnc2C)C1 (stereo not shown) | -56.1
60 | COc1cc(C(=O)OC(C)CN2C(C)CCCC2C)cc(OC)c1OC.Cl (stereo not shown) | -50.2
61 | N#CCCN1CCCc2cc(N=Nc3ccc(C(F)(F)F)cc3)ccc21 | 13.4
62 | COc1ccccc1-c1cc2nc(C)c(CCC(=O)NCc3ccco3)c(C)n2n1 | -43.1
63 | O=C(COc1ccccc1)NCC(=O)N/N=C/c1ccc(Br)cc1 | -14.6
64 | COc1ccccc1NC(=O)CSc1ccc2nnc(-c3ccccn3)n2n1 | 0.136
65 | COc1ccc(C(=O)c2c[nH]c(C(=O)N=CN(C)C)c2)cc1 | 10.2
66 | Cn1cnnc1SCCCN1C(=O)c2cccc3cccc(c23)C1=O | -30.6
67 | O=C(Nc1cccc(-n2cnnn2)c1)c1ccc(Cl)cc1Cl | 4.58
68 | O=C(NCCc1nc2ccccc2[nH]1)/C(=C/c1ccco1)NC(=O)c1ccccc1Br | -64.9
69 | O=C(CSc1nc2ccccc2c(=O)n1CCCN1CCOCC1)c1c[nH]c2ccccc12 | -54
70 | O=C(Nc1ccc2c(c1)OCCO2)C1CCN(C(=O)c2ccc(F)cc2)CC1 | 3.73
71 | CCCn1c(=O)c(C(=O)Nc2ncccc2O)c(O)c2ccccc21 | 11.1
72 | CCn1ccnc1CN(C)C(=O)c1ccc(OC2CCN(CCc3ccccc3)CC2)cc1 | -24.8
73 | CN=C(Nc1cccnc1)c1ccccc1 | 15.6
74 | Cc1onc(-c2ccccc2Cl)c1C(=O)Nc1cccc(-c2cn3cccnc3n2)c1 | -24.8
75 | CCCC1=Nc2cc(C(=O)N3CCC(C(N)=O)CC3)ccc2Sc2ccccc21 | 4.75

Row | SMILES | hERG current change (%, negative = inhibition) at 10uM [%]
76 | CCN(CC1COc2ccccc2O1)C(=O)CN1C(=O)NC(C)(c2ccc(C)cc2)C1=O (stereo not shown) | -28.8
77 | CCNCCC(=O)N1c2ccccc2Sc2ccc(NC(=O)OCC)cc21.Cl | -29.6
78 | O=C(NNC(=O)c1ccc(Cl)cc1Cl)c1ccncc1 | 17
79 | Cc1ccc(OCC(=O)NCCO)c(Br)c1 | 14.3
80 | COc1cccc(/C=N/NC(=O)CC(=O)NCCc2ccccc2)c1OC | 6.02
81 | Cc1nc2cc(NC(=O)CS(=O)(=O)c3ccc(F)cc3)ccc2s1 | -55.8
82 | CCN1CCN(C(=O)C2CCN(Cc3nc(-c4cccc(Cl)c4)oc3C)CC2)CC1 | -42.9
83 | O=C(Nc1ccccc1C(=O)Nc1ccc(Br)cn1)c1cccc([N+](=O)[O-])c1 | 16.6
84 | O=C(NC1CCCC1)C(c1cccnc1)N(C(=O)c1csnn1)C1CC1 (stereo not shown) | 4.97
85 | CC(OC(=O)c1ccc(O)cc1)C(=O)Nc1nc(-c2ccccc2)cs1 (stereo not shown) | -17.8
86 | COC(=O)Nc1sc2c(c1C(N)=O)CCCCCC2 | 11.9
87 | CCC1Nc2ncnc(N3CCN(c4ccccc4)CC3)c2N(Cc2ccc(Cl)cc2)C1=O.O=C(O)C(F)(F)F (stereo not shown) | -17.4
88 | CC(=O)Nc1ccc(NC(=O)c2ccc([N+](=O)[O-])cc2Cl)cc1 | 6.15
89 | CC(C(=O)Nc1ccc(Cl)cc1)N(C)Cc1cccs1 (stereo not shown) | -15
90 | O=C(NNS(=O)(=O)c1ccccc1)c1cc2cc3ccccc3nc2s1 | -10.4
91 | COC(=O)c1ccc([C@H](NC(=O)c2ccco2)[C@]2(C)C[C@H]2C2CCCCC2)cc1 | 9.14
92 | C#Cc1ccc([C@H]2C=C(C(=O)N3CCN(Cc4ccccc4)CC3)O[C@@H](OCC)[C@@H]2CCCO)cc1 | -19.6
93 | CN(CC(=O)Nc1cccc(F)c1)C(=O)C1CC(=O)N(Cc2ccco2)C1 (stereo not shown) | -8
94 | CC(Sc1ccccc1)C(=O)NCC(c1ccco1)N1CCCCC1 (stereo not shown) | -9.36
95 | O=C(Nc1cccc(F)c1)C1CCN(C(=O)c2ccccc2Cl)CC1 | -8.66
96 | CCN1CCN(c2cc(C)c3cc(NC(=O)c4ccc(Br)o4)ccc3n2)CC1 | -56
97 | Cc1oc(-c2ccc(Cl)cc2)nc1CN1CCCC(C(=O)NC2CC2)C1 (stereo not shown) | -81.3
